Results reported in PubChem BioAssay AID1720 (National Center for Advancing Translational Sciences (NCATS), 2009).
Some of the results follow. Inconclusive results are not listed. Values without a mark were called inactive. Activity calls are given as the source filed them. Cut-off read from the data, not from the text of the source: active = inhibition above about 40%; inconclusive = no clear call, values can overlap the other calls; inactive = below about 18%.

What follows are molecules tested against Microtubule-associated protein tau (Homo sapiens) (UniProt P10636) (assay: Sedimentation Assay for Inhibitors of Tau Fibrillization). Conditions: recombinant tau K18 P301L (four-repeat tau fragment), sedimentation SDS-PAGE densitometry; at 100 µM; active compounds read high.
Sequence of Microtubule-associated protein tau (Homo sapiens) (P10636 561-689 P618L limits assumed): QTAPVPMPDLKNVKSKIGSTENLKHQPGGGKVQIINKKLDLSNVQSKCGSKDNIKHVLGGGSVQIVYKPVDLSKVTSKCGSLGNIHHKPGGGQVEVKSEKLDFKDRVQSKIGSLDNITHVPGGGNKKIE
Excerpt: NIH Molecular Libraries Probe Production Network [MLPCN] NIH Chemical Genomics Center [NCGC] MLPCN Grant: X01 MH083262-01 Assay Provider: Carlo Ballatore, University of Pennsylvania NCGC Assay Overview: The microtubule-associated protein tau is an abundant protein in the axons of neurons that stabilizes microtubules. With its ability to modulate microtubule dynamics, tau contributes directly or indirectly, to key structural and regulatory cellular functions. Particularly important is the influence tau exerts on axonal transport, which allows signaling molecules, trophic factors and other essential cellular constituents to travel along the axons. […] The ability of compounds to block tau fibrillization was assessed using a sedimentation assay. Unlike tau monomers, tau fibrils readily sediment upon centrifugation. Samples from the tau ThT confirmation assay treated with 100 uM compound (AID 1558) were centrifuged and the amount of tau present in the supernatant and pellet was determined. […]
NCGC Assay Protocol Summary: Human K18 P301L tau (15 uM) in assay buffer (20 uM heparin, 12.5 uM Thioflavine T, 100 mM sodium acetate pH 7) was centrifuged at 186,000 x g for 30 min and the supernatant removed from the pellet. Pellets were resuspended in a volume equal to the supernatant and equal amounts of supernatants and pellet were analyzed by SDS-PAGE using a 12.5% acrylamide gel. […]
Work on `CC(=O)Nc1sc(C)c2cnn(-c3ccccc3)c(=O)c12` yielded an inhibition of 5%. With `CCN(CC)c1ccc2oc(=O)c(C)nc2c1` the inhibition was 59% (active).
